Measurements as given in PubChem BioAssay AID1434 (Sanford-Burnham Center for Chemical Genomics, 2008).
About 1,600 (0.73%) of roughly 220,000 compounds were called active.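 How the source made its calls: active means mean inhibition across duplicate retests at 20 µM reaching about 50% (limit read from the data); inactive means the rest, inconclusive results apart.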 This excerpt belongs to a sample that is enriched for actives.

Target: Runt-related transcription factor 1 (Homo sapiens) + Core-binding factor subunit beta (Homo sapiens) (UniProt Q01196+Q13951)
Sequence (Q01196 whole entry, looked up, the tested form may be a part): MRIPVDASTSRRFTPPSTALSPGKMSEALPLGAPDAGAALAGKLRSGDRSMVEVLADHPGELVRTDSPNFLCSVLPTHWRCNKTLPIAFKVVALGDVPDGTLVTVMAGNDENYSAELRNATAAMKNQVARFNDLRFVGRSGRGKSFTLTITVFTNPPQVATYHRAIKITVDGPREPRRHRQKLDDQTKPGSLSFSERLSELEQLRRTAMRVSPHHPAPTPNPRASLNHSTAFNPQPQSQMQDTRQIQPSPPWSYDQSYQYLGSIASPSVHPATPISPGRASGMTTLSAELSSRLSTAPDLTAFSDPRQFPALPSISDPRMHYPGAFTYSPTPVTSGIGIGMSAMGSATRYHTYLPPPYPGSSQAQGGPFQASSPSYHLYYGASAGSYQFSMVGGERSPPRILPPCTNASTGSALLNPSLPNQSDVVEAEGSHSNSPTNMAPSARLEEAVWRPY
Sequence (Q13951 whole entry, looked up, the tested form may be a part): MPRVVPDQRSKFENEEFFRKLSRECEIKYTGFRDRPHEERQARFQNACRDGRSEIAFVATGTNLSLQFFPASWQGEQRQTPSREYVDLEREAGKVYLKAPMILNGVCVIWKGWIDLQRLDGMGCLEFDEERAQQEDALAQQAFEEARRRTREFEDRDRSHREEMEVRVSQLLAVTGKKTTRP
Test: disruptors of Runt domain/CBFb-SMMHC interaction – biochemical, FRET, Cerulean-Runt, Venus-CBFb-SMMHC, uHTS, primary screen (AID 1434);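 further: 0% = DMSO wells and 100% = wells with excess untagged CBFb-SMMHC; inhibitors lower the FRET ratio by blocking Runt binding to CBFb-SMMHC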
Details: Cerulean-Runt/Venus-CBFb-SMMHC FRET ratio 530/480, 1 h, at 20 µM, stronger effect = higher value

| SMILES | inhibition | inhibition (retest duplicate average) [%] |
| --- | --- | --- |
| CC/C(=N\NC(=O)c1ccccc1O)c1c(O)n(Cc2ccccc2)c(=O)[nH]c1=O | -0.6% (inactive) |  |
| CCOc1cccc(=NC2CCCCC2)c2c(C)[nH]c(C)c12 | -11% (inactive) |  |
| C/C=C/CC1(CC)C(=O)NC(=S)NC1=O | -3.2% (inactive) |  |
| COc1cc(OC)cc(C2(C#N)CCN(C)CC2)c1 | -1.4% (inactive) |  |
| O=C(OCCN1CCOCC1)C1(c2ccccc2)CCCC1 | -5.6% (inactive) |  |
| CCOC(=O)c1c(N)n(Cc2ccccc2)c2nc3ccccc3nc12 | 97.2% (active) | 128 |
| COc1cc(Cn2c(N)c(C(=O)NCc3ccco3)c3nc4ccccc4nc32)cc(OC)c1OC | 34.2% (inactive) |  |
| CCOC(=O)C1(CCc2ccccc2)CCN(Cc2ccco2)CC1 | -5.4% (inactive) |  |
| CC1(C)C(c2ccccc2)=NC(c2cccnc2)=[N+]1[O-] | -6.5% (inactive) |  |
| CCOC(=O)c1c(N)n(CCN2CCOCC2)c2nc3ccccc3nc12 | 69.9% (active) | 73.1 |
